From PubChem BioAssay (Tox21)
Inconclusive results are not listed. Active and inactive are the calls of the source. Calls follow the shape of the dose curve; as a rule, active = well fitted curve in the direction sought with a large enough effect in the repeat runs; inconclusive = weak or mixed curves; inactive = no such curve, though single readings can be large; an effect the other way counts as inactive or inconclusive.

Legend:
[1] = target: Cytochrome P450 2D6 (Homo sapiens) (UniProt P10635); experiment: Cytochrome P450 Family 2 Subfamily D Member 6 (CYP2D6) small molecule antagonists: luciferase reporter qHTS assay (AID 1671196); also: nearly all actives have a fitted effect of over 50% in size; as to activity change, negative = inhibition: series mostly up to about 120 µM
Cytochrome P450 2D6 (Homo sapiens), sequence (P10635 whole entry, looked up): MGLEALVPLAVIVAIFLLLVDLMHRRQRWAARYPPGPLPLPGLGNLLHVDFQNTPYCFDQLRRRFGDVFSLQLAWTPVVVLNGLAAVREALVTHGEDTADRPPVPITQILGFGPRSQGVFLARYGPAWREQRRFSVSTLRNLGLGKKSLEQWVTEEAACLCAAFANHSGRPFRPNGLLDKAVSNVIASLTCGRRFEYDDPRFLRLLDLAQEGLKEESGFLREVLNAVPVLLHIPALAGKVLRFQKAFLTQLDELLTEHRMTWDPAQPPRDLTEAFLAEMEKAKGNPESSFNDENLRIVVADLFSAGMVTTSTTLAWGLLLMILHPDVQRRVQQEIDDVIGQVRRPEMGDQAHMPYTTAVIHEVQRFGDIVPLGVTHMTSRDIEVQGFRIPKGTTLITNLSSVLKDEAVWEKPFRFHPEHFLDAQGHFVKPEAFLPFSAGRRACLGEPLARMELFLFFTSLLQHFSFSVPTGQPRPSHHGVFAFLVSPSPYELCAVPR
Summary of the method: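 Read-out is luminescence from luciferin formed by CYP2D6 turnover of a proluciferin substrate, recorded as relative luminescence units. Reactions ran 1 h at room temperature after NADPH regeneration solution was added.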

[2] = target: Cytochrome P450 2C19 (Homo sapiens) (UniProt P33261); experiment: Cytochrome P450 Family 2 Subfamily C Member 19 (CYP2C19) small molecule antagonists: luciferase reporter qHTS assay (AID 1671197); also: nearly all actives have a fitted effect of over 65% in size; as to activity change, negative = inhibition: series mostly up to about 120 µM
Cytochrome P450 2C19 (Homo sapiens), sequence (P33261 whole entry, looked up): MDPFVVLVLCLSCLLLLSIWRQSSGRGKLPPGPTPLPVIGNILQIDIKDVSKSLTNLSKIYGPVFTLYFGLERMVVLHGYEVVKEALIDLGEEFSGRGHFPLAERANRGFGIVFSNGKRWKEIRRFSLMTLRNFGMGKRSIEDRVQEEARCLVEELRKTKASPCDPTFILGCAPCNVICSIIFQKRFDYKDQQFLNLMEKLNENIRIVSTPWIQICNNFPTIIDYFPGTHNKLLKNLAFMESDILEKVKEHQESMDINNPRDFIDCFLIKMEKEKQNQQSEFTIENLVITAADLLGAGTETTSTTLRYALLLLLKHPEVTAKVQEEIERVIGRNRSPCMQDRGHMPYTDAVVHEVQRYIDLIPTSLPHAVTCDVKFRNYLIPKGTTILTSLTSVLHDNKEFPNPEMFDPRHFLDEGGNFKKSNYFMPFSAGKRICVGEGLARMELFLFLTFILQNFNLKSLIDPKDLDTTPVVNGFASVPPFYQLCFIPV
Summary of the method: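 CYP2C19 P450-Glo, 1536-well qHTS. Cpd + enzyme/proluciferin substrate 10 min RT; + NADPH regen, 37C 1 h; stop with luciferin detection reagent, 20 min RT, luminescence (RLU). Pos ctrl ketoconazole.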

[3] = target: Cytochrome P450 2C9 (Homo sapiens) (UniProt P11712); experiment: Cytochrome P450 Family 2 Subfamily C Member 9 (CYP2C9) small molecule antagonists: luciferase reporter qHTS assay (AID 1671198); also: nearly all actives have a fitted effect of over 50% in size; as to activity change, negative = inhibition: series mostly up to about 120 µM
Cytochrome P450 2C9 (Homo sapiens), sequence (P11712 whole entry, looked up): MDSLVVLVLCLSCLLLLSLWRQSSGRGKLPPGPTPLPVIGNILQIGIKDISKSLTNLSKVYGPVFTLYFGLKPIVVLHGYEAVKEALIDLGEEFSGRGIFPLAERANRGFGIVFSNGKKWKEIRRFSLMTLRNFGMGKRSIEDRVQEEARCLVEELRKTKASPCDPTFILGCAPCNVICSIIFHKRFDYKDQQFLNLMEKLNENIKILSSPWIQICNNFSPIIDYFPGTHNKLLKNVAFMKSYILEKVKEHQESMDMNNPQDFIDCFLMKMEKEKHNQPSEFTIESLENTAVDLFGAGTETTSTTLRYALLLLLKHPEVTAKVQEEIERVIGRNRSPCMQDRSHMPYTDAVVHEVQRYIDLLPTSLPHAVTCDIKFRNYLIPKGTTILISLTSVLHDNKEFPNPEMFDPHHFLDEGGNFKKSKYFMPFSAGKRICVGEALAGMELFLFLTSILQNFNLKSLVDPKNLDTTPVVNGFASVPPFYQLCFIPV
Summary of the method: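 P450-Glo proluciferin substrate with CYP2C9 enzyme; 10 min RT preincubation, then NADPH regeneration 1 h at 37C; luciferin detection reagent 20 min RT, luminescence in relative luminescence units.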

[4] = target: Cytochrome P450 1A2 (Homo sapiens) (UniProt P05177); experiment: Cytochrome P450 Family 1 Subfamily A Member 2 (CYP1A2) small molecule antagonists: luciferase reporter qHTS assay (AID 1671199); also: nearly all actives have a fitted effect of over 50% in size; as to activity change, negative = inhibition: series mostly up to about 120 µM
Cytochrome P450 1A2 (Homo sapiens), sequence (P05177 whole entry, looked up): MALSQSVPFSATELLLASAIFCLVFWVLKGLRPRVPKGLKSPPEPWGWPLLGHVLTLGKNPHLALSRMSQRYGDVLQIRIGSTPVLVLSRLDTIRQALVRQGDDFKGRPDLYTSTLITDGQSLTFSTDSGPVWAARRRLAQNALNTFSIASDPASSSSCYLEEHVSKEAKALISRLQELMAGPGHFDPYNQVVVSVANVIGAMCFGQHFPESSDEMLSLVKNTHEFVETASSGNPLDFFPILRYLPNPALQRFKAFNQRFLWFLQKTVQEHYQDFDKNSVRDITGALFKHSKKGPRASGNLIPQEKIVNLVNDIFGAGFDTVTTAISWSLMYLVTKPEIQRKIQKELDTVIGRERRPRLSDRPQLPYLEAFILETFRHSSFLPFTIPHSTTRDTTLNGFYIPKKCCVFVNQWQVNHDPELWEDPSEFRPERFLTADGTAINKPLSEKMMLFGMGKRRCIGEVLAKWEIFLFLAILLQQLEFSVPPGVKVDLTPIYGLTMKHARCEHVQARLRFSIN
Summary of the method: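 P450-Glo CYP1A2, 1536-well qHTS: enzyme/proluciferin substrate + cpd (DMSO), 10 min RT; NADPH regen, 1 h RT; detection reagent, 20 min; luminescence, RLU.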

[5] = target: Voltage-gated inwardly rectifying potassium channel KCNH2 (Homo sapiens) (UniProt Q12809); experiment: Human Ether-a-go-go-Related Gene (hERG) channel small molecule antagonists: fluorescence cell-based qHTS assay (AID 1671200); also: nearly all actives have a fitted effect of over 50% in size;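 as to activity change, negative = inhibition: hERG-expressing U2OS cells given a thallium stimulus after FluxOR II dye loading; series mostly up to about 77 µM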
Voltage-gated inwardly rectifying potassium channel KCNH2 (Homo sapiens), sequence (Q12809 whole entry, looked up): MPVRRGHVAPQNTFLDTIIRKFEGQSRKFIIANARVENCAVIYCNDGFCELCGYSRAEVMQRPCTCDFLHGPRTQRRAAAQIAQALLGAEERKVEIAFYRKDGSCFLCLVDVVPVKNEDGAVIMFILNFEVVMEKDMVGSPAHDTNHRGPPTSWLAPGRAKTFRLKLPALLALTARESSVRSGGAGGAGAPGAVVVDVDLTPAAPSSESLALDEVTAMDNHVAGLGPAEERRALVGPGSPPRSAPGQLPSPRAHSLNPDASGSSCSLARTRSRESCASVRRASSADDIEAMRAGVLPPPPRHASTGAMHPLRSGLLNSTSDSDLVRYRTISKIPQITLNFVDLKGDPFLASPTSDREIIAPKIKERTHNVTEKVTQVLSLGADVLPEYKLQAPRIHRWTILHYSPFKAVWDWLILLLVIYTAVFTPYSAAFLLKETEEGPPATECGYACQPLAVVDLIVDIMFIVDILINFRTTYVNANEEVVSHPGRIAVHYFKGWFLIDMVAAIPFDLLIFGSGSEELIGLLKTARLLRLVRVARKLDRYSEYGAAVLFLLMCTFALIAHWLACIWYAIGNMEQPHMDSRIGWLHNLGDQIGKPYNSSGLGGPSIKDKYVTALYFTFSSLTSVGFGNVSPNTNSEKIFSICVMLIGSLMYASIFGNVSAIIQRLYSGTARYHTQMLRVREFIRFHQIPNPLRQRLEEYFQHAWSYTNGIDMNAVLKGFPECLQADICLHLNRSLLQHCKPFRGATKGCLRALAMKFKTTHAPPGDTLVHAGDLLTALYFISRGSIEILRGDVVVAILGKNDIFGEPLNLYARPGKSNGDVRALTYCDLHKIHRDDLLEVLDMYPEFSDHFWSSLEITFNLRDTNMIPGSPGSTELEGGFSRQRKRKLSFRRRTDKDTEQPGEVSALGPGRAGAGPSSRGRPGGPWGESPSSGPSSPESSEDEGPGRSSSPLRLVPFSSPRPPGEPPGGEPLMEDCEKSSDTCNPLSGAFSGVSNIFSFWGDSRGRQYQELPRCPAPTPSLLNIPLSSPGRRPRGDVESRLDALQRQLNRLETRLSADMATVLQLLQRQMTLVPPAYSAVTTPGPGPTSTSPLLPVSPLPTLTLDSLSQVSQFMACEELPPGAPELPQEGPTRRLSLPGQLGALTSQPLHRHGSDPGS
Summary of the method: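 Channel function was assessed by thallium flux. Cells seeded the previous day and kept at 37 C took up FluxOR II dye over 1 h in the dark at room temperature, then sat another 10 min before stimulation.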

[6] = target: Cytochrome P450 3A4 (Homo sapiens) (UniProt P08684); experiment: Cytochrome P450 Family 3 Subfamily A Member 4 (CYP3A4) small molecule antagonists: luciferase reporter qHTS assay (AID 1671201); also: nearly all actives have a fitted effect of over 50% in size; as to activity change, negative = inhibition: series mostly up to about 120 µM
Cytochrome P450 3A4 (Homo sapiens), sequence (P08684 whole entry, looked up): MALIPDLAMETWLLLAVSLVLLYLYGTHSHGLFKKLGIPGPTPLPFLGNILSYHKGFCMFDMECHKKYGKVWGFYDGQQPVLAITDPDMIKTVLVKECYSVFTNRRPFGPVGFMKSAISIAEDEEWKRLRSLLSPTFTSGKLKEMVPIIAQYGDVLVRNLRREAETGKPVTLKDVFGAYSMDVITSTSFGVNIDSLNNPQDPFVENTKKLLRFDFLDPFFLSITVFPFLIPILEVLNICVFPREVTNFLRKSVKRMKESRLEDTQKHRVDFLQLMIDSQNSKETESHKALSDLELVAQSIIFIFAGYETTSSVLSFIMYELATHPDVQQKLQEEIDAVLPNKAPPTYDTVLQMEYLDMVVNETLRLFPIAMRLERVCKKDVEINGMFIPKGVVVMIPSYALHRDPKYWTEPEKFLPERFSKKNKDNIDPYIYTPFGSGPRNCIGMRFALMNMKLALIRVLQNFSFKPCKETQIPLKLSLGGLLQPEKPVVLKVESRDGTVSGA
Summary of the method: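 Compounds in DMSO were pin-transferred onto CYP3A4 enzyme-substrate mix and held 10 min at room temperature. NADPH regenerating solution started the reaction for 1 h; luciferin detection reagent stopped it, and luminescence was read after 20 min.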
% is scaled to controls: 0 for no effect and ±100 for the full control effect; potency is read from the fitted curve at half-maximal effect.

CC1(C)C(=O)NC(=O)N1CO
inactive: Potency [1] | Potency [2] | Potency [3] | Potency [4] | Potency [5] | Potency [6]

c1ccc(CN(Cc2ccccc2)Cc2ccccc2)cc1
inactive: Potency [6]
active: Potency [1] 7.96 µM | Potency [2] 5.64 µM | Potency [3] 31.7 µM | Potency [4] 20 µM | Potency [5] 24.5 µM

C=CCCC
inactive: Potency [1] | Potency [2] | Potency [3] | Potency [4] | Potency [5] | Potency [6]

O=C(O)c1ccc2c(c1)nc(C(=O)NC1CCN(C3CC3)CC1)n2Cc1cc(-c2ccc(Cl)s2)on1
inactive: activity change, negative = inhibition [1] -3.64% [at 23.6 µM] | activity change, negative = inhibition [2] 14.2% [at 23.6 µM] | activity change, negative = inhibition [3] -6.17% [at 23.6 µM] | activity change, negative = inhibition [4] 0.996% [at 23.6 µM] | activity change, negative = inhibition [5] -1.6% [at 15.8 µM] | activity change, negative = inhibition [6] 1.57% [at 23.6 µM]

O=C(O)c1cc(C(=O)O)c(C(=O)O)cc1C(=O)O
inactive: Potency [1] | Potency [2] | Potency [3] | Potency [4] | Potency [5] | Potency [6]

CCC(CC)C(=O)O
inactive: Potency [1] | Potency [2] | Potency [3] | Potency [4] | Potency [5] | Potency [6]

O=C(c1ccco1)N1CCNCC1
inactive: Potency [1] | Potency [2] | Potency [3] | Potency [4] | Potency [5] | Potency [6]

CC(CCl)OC(C)CCl (stereo unspecified)
inactive: Potency [1] | Potency [2] | Potency [3] | Potency [4] | Potency [5] | Potency [6]

O=C(OCCCCCOC(=O)c1ccccc1)c1ccccc1
inactive: Potency [1] | Potency [5] | Potency [6]
active: Potency [2] 56.4 µM | Potency [3] 11.2 µM | Potency [4] 7.96 µM

Cc1cccc(C)c1NC(=O)CN1CCCC1
inactive: Potency [2] | Potency [3] | Potency [4] | Potency [5] | Potency [6]
active: Potency [1] 15.5 µM

Cc1ccc2c(Cl)cc(Cl)c(O)c2n1
inactive: Potency [1] | Potency [2] | Potency [3] | Potency [5]

CCCC(=O)OCCC(C)C
inactive: Potency [1] | Potency [2] | Potency [3] | Potency [4] | Potency [5] | Potency [6]

Clc1nc2ccccc2nc1Cl
inactive: Potency [2] | Potency [3] | Potency [5] | Potency [6]
active: Potency [1] 64 µM | Potency [4] 5.09 µM

FC1(F)C(F)(F)C(F)(F)C2(F)C(F)(C1(F)F)C(F)(F)C(F)(F)C1(F)C(F)(F)C(F)(F)C(F)(F)C(F)(F)C12F (stereo unspecified)
inactive: Potency [1] | Potency [2] | Potency [3] | Potency [4] | Potency [5] | Potency [6]

O=Cc1ccc(Cl)c([N+](=O)[O-])c1
inactive: Potency [5]
active: Potency [1] 35.6 µM | Potency [2] 22.4 µM | Potency [3] 71 µM | Potency [4] 22.4 µM | Potency [6] 71 µM

Cc1nc(C)c(C)nc1C
active: Potency [4] 35.6 µM
inactive: Potency [1] | Potency [2] | Potency [3] | Potency [5] | Potency [6]

C=C[Si]1(C)O[Si](C)(C=C)O[Si](C)(C=C)O[Si](C)(C=C)O1 (stereo unspecified)
inactive: Potency [1] | Potency [3] | Potency [5]
active: Potency [2] 63.3 µM

CCCCCO
inactive: Potency [1] | Potency [2] | Potency [3] | Potency [5] | Potency [6]

C[C@H](N)C(=O)N[C@@H](C)C(=O)NC1[C@H]2CN(c3nc4c(cc3F)c(=O)c(C(=O)O)cn4-c3ccc(F)cc3F)C[C@@H]12 (stereo partly specified)
active: Potency [6] 12.3 µM
inactive: Potency [1] | Potency [2] | Potency [3] | Potency [5]

OCCOc1cccc(OCCO)c1
inactive: Potency [1] | Potency [2] | Potency [3] | Potency [5] | Potency [6]

CC(C)CC(C)(C)C
inactive: Potency [5]
active: Potency [1] 36.9 µM | Potency [2] 20.8 µM | Potency [3] 36.9 µM | Potency [6] 32.9 µM

CC1(C)CC(=O)CC(C)(C)N1
inactive: Potency [1] | Potency [2] | Potency [3] | Potency [5] | Potency [6]

Oc1ccc(Oc2ccccc2)cc1
active: Potency [1] 26.8 µM | Potency [2] 26.8 µM | Potency [3] 26.8 µM
inactive: Potency [5] | Potency [6]

CCCCCCCCC(=O)OCC(C)OC(=O)CCCCCCCC (stereo unspecified)
inactive: Potency [1] | Potency [5] | Potency [6]
active: Potency [2] 83.4 µM | Potency [3] 59.1 µM

CC/C=C/CCO
inactive: Potency [1] | Potency [2] | Potency [3] | Potency [5] | Potency [6]

O=P(c1ccccc1)(c1ccccc1)c1ccccc1
inactive: Potency [1] | Potency [5]
active: Potency [2] 5.64 µM | Potency [3] 6.33 µM

COc1cc(C)c(Cc2cnc(N)nc2N)cc1OC
inactive: Potency [1] | Potency [2] | Potency [3] | Potency [5] | Potency [6]

O=[N+]([O-])c1ccccc1CCO
inactive: Potency [1] | Potency [2] | Potency [3] | Potency [5] | Potency [6]

Cc1cc(C)n(CO)n1
inactive: Potency [1] | Potency [2] | Potency [3] | Potency [5] | Potency [6]

CCCCCCCCS
inactive: Potency [1] | Potency [2] | Potency [3] | Potency [5] | Potency [6]

CC(O)CN (stereo unspecified)
inactive: Potency [1] | Potency [2] | Potency [3] | Potency [5] | Potency [6]

CC(CC(C#N)(c1ccccc1)C(C)C)N(C)C (stereo unspecified)
inactive: Potency [2] | Potency [3] | Potency [5]
active: Potency [1] 15.5 µM | Potency [6] 6.92 µM

O=C(NC1CCN(CCc2c[nH]c3ccccc23)CC1)c1ccccc1
active: Potency [1] 1.95 µM | Potency [5] 4.77 µM
inactive: Potency [2] | Potency [3]

COc1ccc(/C=C/c2cc(OC)cc(=O)o2)cc1
inactive: Potency [1] | Potency [3] | Potency [5] | Potency [6]
active: Potency [2] 4.09 µM

COc1ccc(CN(CCN(C)C)c2ncccn2)cc1
active: Potency [1] 0.692 µM | Potency [2] 21.9 µM
inactive: Potency [3] | Potency [5] | Potency [6]
